Source: PubChem (Buhrlage Lab, Dana-Farber Cancer Institute and Novartis Institutes for BioMedical Research (Cambridge, Mass))
Only some compounds are listed: those with a hit (about 12% of all), similar ones and a draw of the others.
USP28 block – inhibitors of human USP28 deubiquitinase; purified USP28, Ub-rhodamine cleavage fluorescence, 30 min; inhibition, % at 25 µM; 3% of 47,000 active
Target sequence (Q96RU2 whole entry, looked up): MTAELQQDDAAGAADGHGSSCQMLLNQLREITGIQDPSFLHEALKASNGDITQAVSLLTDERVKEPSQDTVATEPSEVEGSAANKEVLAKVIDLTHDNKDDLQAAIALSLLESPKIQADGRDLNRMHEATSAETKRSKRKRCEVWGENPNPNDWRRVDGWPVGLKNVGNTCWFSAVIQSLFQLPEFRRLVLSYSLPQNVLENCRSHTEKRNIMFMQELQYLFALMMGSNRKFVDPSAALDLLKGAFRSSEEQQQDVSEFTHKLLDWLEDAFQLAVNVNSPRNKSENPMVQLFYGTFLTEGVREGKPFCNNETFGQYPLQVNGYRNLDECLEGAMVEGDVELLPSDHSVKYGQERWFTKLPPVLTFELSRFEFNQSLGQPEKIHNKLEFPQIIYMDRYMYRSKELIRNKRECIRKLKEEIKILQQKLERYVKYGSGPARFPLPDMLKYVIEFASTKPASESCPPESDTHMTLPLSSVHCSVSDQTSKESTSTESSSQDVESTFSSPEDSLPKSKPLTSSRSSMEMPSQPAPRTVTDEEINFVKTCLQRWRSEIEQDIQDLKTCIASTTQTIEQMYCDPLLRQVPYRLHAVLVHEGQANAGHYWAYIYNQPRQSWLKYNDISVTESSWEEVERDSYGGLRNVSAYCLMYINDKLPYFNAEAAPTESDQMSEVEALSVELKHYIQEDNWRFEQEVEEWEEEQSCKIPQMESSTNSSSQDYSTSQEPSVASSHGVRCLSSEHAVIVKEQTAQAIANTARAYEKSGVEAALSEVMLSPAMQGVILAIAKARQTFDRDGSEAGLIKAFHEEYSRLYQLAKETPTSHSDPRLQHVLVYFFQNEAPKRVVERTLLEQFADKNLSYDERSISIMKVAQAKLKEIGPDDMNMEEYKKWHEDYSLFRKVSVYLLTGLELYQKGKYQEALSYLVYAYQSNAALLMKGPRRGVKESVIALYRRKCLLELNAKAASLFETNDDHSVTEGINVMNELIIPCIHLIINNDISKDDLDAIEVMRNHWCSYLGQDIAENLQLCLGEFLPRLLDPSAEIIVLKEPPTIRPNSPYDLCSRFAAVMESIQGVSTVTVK
USP30 inh – inhibitors of human USP30 deubiquitinase; Ubiquitin carboxyl-terminal hydrolase 30 (Homo sapiens), Q70CQ3; purified USP30, Ub-rhodamine cleavage fluorescence; inhibition, % at 25 µM; 5.3% of 47,000 active; AID 1645860, 2021
USP17 block – inhibitors of human USP17 deubiquitinase; Ubiquitin carboxyl-terminal hydrolase 17-like protein 5 (Homo sapiens), A8MUK1; purified USP17, Ub-rhodamine cleavage fluorescence, 3 h; inhibition, % at 50 µM; 6.5% of 47,000 active; AID 1645855, 2021
OTUD3 block – inhibitors of human OTUD3 deubiquitinase. 0.7% of 47,000 active. purified OTUD3, Ub-rhodamine fluorescence, 2 h. OTU domain-containing protein 3 (Homo sapiens), Q5T2D3. inhibition, % at 25 µM
Active calls of the source: *; i = inactive; · = not tested or not shown. Cut-off read from the data, not from the text of the source: active = inhibition above about 30%; inactive = the rest.

SMILES	USP28 block	USP30 inh	USP17 block	OTUD3 block
FC(F)(F)c1cccc(Nc2nnc(-c3cccnc3)s2)c1	-2	22	50*	2
CC(C)CC(NC(=O)c1ccccn1)c1nc2ccccc2[nH]1 (stereo not drawn)	-26	-66	-26	-20
C=C(NC(=O)C(=C)NC(=O)C(=C)NC(=O)c1ccc2c(n1)-c1coc(n1)C(=C)NC(=O)C(=C)NC(=O)c1nc(oc1C)/C(=C/C)NC(=O)c1csc(n1)C(OC)NC(=O)c1nc(oc1C)/C(=C/C(C)O)NC(=O)C(C(C)O)NC(=O)c1csc-2n1)C(N)=O (stereo not drawn)	-37	-195	3	-33
O=C(COc1ccc(Cl)cc1-n1cnnc1)Nc1cccc(O)c1	-43	-138	-46	-27
O=C(COC(=O)c1n[nH]c2ccccc12)Nc1ccc(N2CCCCC2)cc1	25	38*	59*	-7
Cc1ccc(NC(=O)c2ccc(CNc3nc4nc(C)cc(=O)n4[nH]3)cc2)cc1	10	26	18	18
Cc1nc(-c2ccc3c(c2)nnn3CCN2CCOCC2)no1	16	20	6	41*
O=C(COC(=O)c1n[nH]c2ccccc12)Nc1ccc2c(c1)CCC2	-1	13	-4	-2
C[C@H]1C(=O)c2c(O)cc(O)cc2O[C@@H]1c1ccc(O)cc1	7	20	17	24
CCCC1Cc2c(sc3nc(SCc4ccccc4Cl)nc(N)c23)CO1 (stereo not drawn)	-7	-2	40*	-14
O=C(c1ccco1)C1C2C(=O)N(c3cccc(C(F)(F)F)c3)C(=O)C2C2c3ccccc3C=CN12 (stereo not drawn)	-193	i	-128	-156
Clc1ccc(Cn2c(C3CCCO3)nc3ccccc32)cc1 (stereo not drawn)	14	14	·	-1
Cc1ccc2c(Nc3ccccc3)c(-c3nc(C)no3)cnc2n1	12	-27	-14	-2
O=C(OCc1ccc(F)cc1)c1ccc2ccccc2n1	78*	3	1	-8
O=C(c1cccc([N+](=O)[O-])c1)[C@H]1[C@]2(C(=O)Nc3ccccc32)[C@@H]2CCCN2[C@@]12C(=O)Nc1ccccc12	35*	18	6	18
CN1CCC(N(C(=O)c2ccccc2)C2CCN(CCc3ccccc3)CC2)CC1	10	5	9	9
Cc1cccc(OCC(=O)Nc2ccc(C(=O)OCc3cc(=O)n4ccsc4n3)cc2)c1	-65	-213	-14	-43
Cn1nc(C2CCCN(Cc3cccc(F)c3F)C2)c2nccnc21 (stereo not drawn)	2	7	-2	1
COc1ccc(C2CN(Cc3ccncc3)CCN2C(C)=O)cc1 (stereo not drawn)	10	18	0	4
CC1CCc2c(cnc3c(C(=O)NCc4cccs4)cnn23)C1 (stereo not drawn)	1	1	7	13
COc1ccc(Nc2cc(C(=O)NCc3cccnc3)c3ccccc3n2)cc1OC	8	14	40*	-3
CC[C@@]1([C@@H]2O[C@@H]([C@H]3O[C@@](O)(CO)[C@H](C)C[C@@H]3C)C[C@@H]2C)CC[C@H]([C@]2(C)CCC3(C[C@H](O)[C@@H](C)[C@@H]([C@@H](C)[C@H](OC)[C@H](C)C(=O)O)O3)O2)O1 (stereo partly drawn)	3	19	5	4
CC(=O)Nc1ccc(S(=O)(=O)N2CCC(C(=O)Nc3ccc4cc[nH]c4c3)CC2)cc1	21	-3	0	2
Cc1noc(-c2cccc(=O)n2CC(=O)Nc2ccc(C)c(C)c2)n1	7	14	71*	5
Cc1ccc(NC(=O)c2cccn2Cc2noc(C)n2)c(Cl)c1	0	-2	-4	1
SMILES	USP28 block	USP30 inh	USP17 block	OTUD3 block
O=C1N(Cc2cccc(Cl)c2)CCN1c1ccc2c(c1)CCC2	61*	14	20	11
Clc1ccc(Oc2nc3ccccc3c3nnc(-c4ccc(Br)cc4)n23)c(Cl)c1	2	19	37*	9
Cc1c(C)n(CCN(C)C)c2ncnc(NCc3ccccn3)c12	0	15	-7	15
O=C(NCc1ccc(F)cc1)C1CCN(C(=O)c2cc(-c3cccnc3)n[nH]2)CC1	-6	0	-5	2
COc1ccc(CNC(=O)c2nc(-c3ccc4cc[nH]c4c3)no2)cc1	18	41*	26	15
CCN(CC)C(=O)[C@@]1(c2ccccc2)C[C@H]1COc1ccc(C)cc1	25	29	30*	22
CCCn1c(=O)n(CC(=O)c2ccccc2F)c2c(C(N)=O)nc(-c3ccco3)nc21	4	-96	62*	9
O=C(c1ccccc1)N1C[C@H]2CN(S(=O)(=O)c3ccc4ccccc4c3)CC[C@H]21	6	2	0	-2
COc1ccc(C(=O)NCC(c2ccc3c(c2)CCCN3C)N2CCCCC2)cc1 (stereo not drawn)	-38	-120	-36	-25
Cc1noc(C)c1CCC(=O)N1CCN(c2ncnc3c2CCC3)CC1	10	22	12	12
COc1cc2[nH]c3c(N4CCC(C(N)=O)(N5CCCCC5)CC4)ncnc3c2cc1OC	19	30*	11	7
CCc1cc(C(=O)c2ccc(OC)cc2)c(NC(=O)CCC(=O)O)s1	8	31*	29	14
COc1cccc(C(CNC(=O)c2ccccc2)N2CCOCC2)c1 (stereo not drawn)	·	·	-14	0
Cc1ccc(NC(=O)c2ccc(N3CCOCC3)nn2)cc1F	26	2	71*	13
Cc1cc(OCC(=O)Nc2ccccc2C#N)nc(N2CCCCCC2)n1	·	·	-10	16
COc1ccc(OCCn2c(C3CC(=O)N(c4cccc(C)c4)C3)nc3ccccc32)cc1 (stereo not drawn)	7	34*	76*	7
O=C(Cn1cnc2cc3c(cc21)OCCO3)NCC1CCCO1 (stereo not drawn)	-9	-6	1	-3
CC(C)C1Cc2c(sc3nc(SCC(=O)Nc4cccc5ccccc45)nc(N)c23)CO1 (stereo not drawn)	-9	-44	52*	1
Cc1ccc(CNC(=O)CCc2nnc3c(=O)n(-c4ccc(C)c(C)c4)ccn23)cc1	33*	40*	32*	27
CC(=O)c1cc2c(=O)c3c(C(=O)O)c(O)c(O)cc3oc2c(C(C)=O)c1-c1coc2cc(O)c(O)c(C(=O)O)c2c1=O	40*	-87	46*	60*
O=C(Nc1ccc(Br)cc1F)c1ccc(S(=O)(=O)N2CCCC2)cc1	7	8	20	-3
Cn1c(=O)c2c(SCC(=O)N3CCCC3)nc(-c3ccccc3)nc2n(C)c1=O	-3	2	7	4
N#Cc1ccc(NC(=O)Nc2cccn(Cc3ccccc3Br)c2=O)cc1	63*	30*	81*	45*
O=C(Oc1cccc(NC2=NS(=O)(=O)c3ccccc32)c1)c1ccc(S(=O)(=O)N2CCCCC2)cc1	·	·	52*	0
Cc1ccc(CN2CCc3nc4cc(C5CC5)[nH]n4c(=O)c3C2)s1	15	32*	0	11
Cc1c(C(=O)N=CN(C)C)sc(C#N)c1-c1ccccc1	7	32*	18	4
CC(CCc1ccccc1)NC(=O)Cn1c(=O)c2cccn2c2ccccc21 (stereo not drawn)	15	19	82*	21
Cc1cc(C(=O)COc2ncnc3sccc23)c(C)n1CC1COc2ccccc2O1 (stereo not drawn)	-29	-120	·	-39
COc1ccc(S(=O)(=O)N(CC(=O)Nc2cccnc2)c2ccc(F)cc2)cc1OC	14	11	6	6
CC(=O)Nc1ccc(NC(=O)c2cc(-c3cc(C)cc(C)c3O)n[nH]2)cc1	46*	62*	35*	3
